Hits are enriched below; roughly 3.1% of the tested compounds scored in any of these assays.
S16 F2sN tox: toxic to S16 Pmp22-F2sN Schwann cells. 0.48% of 43,000 active. AID 1508642. S16 Pmp22-F2sN Schwann cells viability, CellTiter-Glo, 24 h. Potency, µM (series often up to 57.5 µM), hits mostly cytotoxic; further: nearly all actives have a fitted effect of over 65% in size
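CellTiter-Glo counter-screen, qHTS, 1536-well. Cells: S16(c9) Pmp22-F2sN, 500-1,000/well in DMEM + 10% FBS. Cpd 23 nL pin transfer, 24 h, 37C/5% CO2. Read: luminescence, CCD imager.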
PMP22 txn: modulators of PMP22 gene transcription in S16 Schwann cells; S16 Pmp22-F2sN Schwann cells (luciferase reporters placed in the Pmp22 gene), FLuc/NLuc coincidence luminescence, 24 h; Potency, µM (highest dose often 57.5 µM), actives largely listed as inhibitors; 2% of 43,000 active; active means clear falling dose curves in both reporters; inconclusive means both reporters move, but less clearly or upward; inactive means either reporter flat; the % is the NLuc reporter signal
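Schwann cells carrying the coincidence reporter were exposed to library compounds for 24 h at 37C, then lysed and read for FLuc and, after quenching, NLuc luminescence on a CCD imager.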
p53null 39C tox: selectivity test: cytotoxicity in p53 null cells, nonpermissive temperature; H1299 p53-null (neo) cells, 39C, ATPlite viability, 24 h; Potency, µM (titrated, usually from 46.1 µM), most hits filed as cytotoxic; 0.97% of 55,000 active; AID 904; further: nearly all actives have a fitted effect of over 50% in size
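H1299 lung cancer cells, p53-null (H1299-neo) or expressing p53 A138V (H1299-p53A138V), were plated overnight at 37C, then exposed to compounds at up to 46 uM for 24 hr at 39C. Viability was read by ATP-based luminescence.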
p53null 32C kill: p53 null cell cytotoxicity, permissive temperature; H1299-neo p53 null cells, ATP luminescence, 24 h, 32C; Potency, µM (series often up to 46.1 µM), most hits filed as cytotoxic; 0.62% of 55,000 active; further: nearly all actives have a fitted effect of over 55% in size
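Overnight 37C seeding (600 cells/well) of H1299-neo preceded a 24 hr, 32C exposure to compounds up to 46 uM. ATP levels, read by luminescence after 20 min at RT, indicated surviving cells.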
pS6 MEF inh: reduces mTORC1 signaling in Tsc2 and p53 null MEF cells; AID 493208; Tsc2-/- p53-/- MEF, phospho-rpS6 immunofluorescence/PI, 24 h; 0.78% of 44,000 active; Potency, µM (highest dose often 38.3 µM), hits mostly inhibitors; further: nearly all actives have a fitted effect of over 50% in size
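Immunofluorescence of rpS6 phosphorylation in Tsc2-/-, p53-/- MEFs after 24 h compound exposure, normalized to propidium iodide signal. Activity is expressed as % positive cells, thresholded with 7.5 nM rapamycin.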
OvCa metastasis: inhibitors of ovarian cancer cell adhesion and invasion in omental model; 0.1% of 46,000 active; Potency, µM (series often up to 45.8 µM), most hits filed as inhibitors; SKOV3ip1-GFP adhesion/invasion on 3D omental model, fluorescence; further: nearly all actives have a fitted effect of over 65% in size
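Primary human omental fibroblast/mesothelial 3D culture pre-formed 48 h. SKOV3ip1-GFP cells added with compounds (0.36-46 umol/L), incubated 2 h RT/16 h 37 C, fixed; GFP cells quantified at 488/509 nm.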
Hits are given with their value; – = inactive; ? = inconclusive; · = not tested or not shown; [ ] = dose if it differs, or a comment. Unless noted, the call rests on the fitted dose curve; in most records, active means well fitted curve in the direction sought with a large enough effect; inconclusive means small, poorly fitted or top-dose-only effect, or another doubt; inactive means no such curve, though single readings can be large; an effect the other way counts as inactive or inconclusive.

SMILES	S16 F2sN tox	PMP22 txn	p53null 39C tox	p53null 32C kill	pS6 MEF inh	OvCa metastasis
N#CC1=C2SCN(C3CCCCC3)CN2C(=O)CC1c1ccc(Cl)cc1 (stereo not given)	–	?	–	–	–	–
Cc1cccc(NC(=O)c2c(NC(=O)C(F)(F)F)sc3c2CCCCC3)c1	?	10µM	?	–	–	?
CCNC(=O)C1CCCN(c2nnc(C)c3c(C)n(-c4ccc(C)cc4)nc23)C1 (stereo not given)	–	–	–	–	–	–
CN[C@@H]1C[C@H]2O[C@@](C)([C@H]1OC)n1c3ccccc3c3c4c(c5c6ccccc6n2c5c31)C(=O)N[C@H]4O	·	·	·	·	·	–
COc1ccc(-c2n[nH]c3c2C(c2ccc(O)cc2)N(c2ccc(Br)cc2)C3=O)cc1 (stereo not given)	?	?	–	–	15µM	–
O=C(Nc1ccc(NC(=O)c2ccco2)nc1)c1cccnc1	·	·	?	13µM	·	·
COc1cc(NC(=O)c2ccc(-c3ccc(Cl)cc3)o2)cc(OC)c1	·	·	·	·	·	–
Oc1ccc(NCc2ccc(OCc3ccccc3)cc2)cc1	10µM	4.6µM	?	?	15µM	?
COc1ccc(-c2ccc(CCC(=O)O)n2-c2ccccc2C(F)(F)F)cc1	–	?	–	–[9.22 µM]	–	–
CCOC(=O)[C@@H](N)Cc1ccc(-c2cc(O[C@H](c3ccc(Cl)cc3-n3ccc(C)n3)C(F)(F)F)nc(N)n2)cc1	·	·	·	·	·	–
CCOCCCNC(=O)c1ccc(-n2c(-c3ccccc3)cc3c2CCCCC3)cc1	–	–	–	–	–	–
Cc1ccc2nc(/C(C#N)=C/c3ccc(-c4ccc(F)cc4F)o3)[nH]c2c1	–	–	7.94µM	–	–	–
CCc1ccc(C(=O)Nc2cc(CN3CCN(C)CC3)cc(C(F)(F)F)c2)cc1C#Cc1cnc2ccnn2c1	·	·	·	·	·	–
CC1CCN(S(=O)(=O)c2ccc(C(=O)Nc3sc4c(c3C(N)=O)CC(C)(C)NC4(C)C)cc2)CC1	?	?	–	–	18µM	?
CC(C)(C)C(=O)Nc1ccc(Cl)c(-c2nc3ccccc3[nH]2)c1	–	–	–	–	–	–
CC(=O)c1ccc(NC(=O)/C=C/c2ccc(C)o2)cc1	·	·	?	13µM	–	–
Cc1cccc(OCCCSc2nc(-c3ccc(C(C)(C)C)cc3)nc3cc(=O)[nH]n23)c1C	–	–	13µM	–	–	–
CCN(CC)C(=O)C1CCN(S(=O)(=O)c2ccc3c(c2)CCCN3C(C)=O)CC1	?	–	10µM	–	–	–
CCN1CCN(c2cc(C)c3cc(NC(=O)/C=C/c4ccc(C)cc4)ccc3n2)CC1	?	?	?	?	18µM	?
COCn1c(-c2ccc(OC)cc2)nc2ccccc21	·	·	11µM	14µM	·	·
CCC1=Nc2cc(C(=O)NCCc3ccc(OC)c(OC)c3)ccc2Sc2ccccc21	–	?	–	–	–	–
COc1ccc(-c2cc(C(=O)Oc3ccc(Br)cc3)c3ccccc3n2)cc1	–	–	13µM	?	–	–
COc1ccc(NC(=O)CCS(=O)(=O)c2nc(-c3cccs3)cc(C(F)(F)F)n2)cc1OC	?	?	–	–	13µM	?
CC(=O)Nc1cccc(-c2csc(Nc3ccc(C)cn3)n2)c1	·	·	·	11µM	·	·
CCN1C(=O)c2ccccc2Sc2ccc(NC(=O)Nc3ccc(C(C)=O)cc3)cc21	?	–	–	–	–	–
SMILES	S16 F2sN tox	PMP22 txn	p53null 39C tox	p53null 32C kill	pS6 MEF inh	OvCa metastasis
Cc1cc(C)cc(NC(=O)c2ccc3c(c2)nnn3C2CCCC2)c1	11µM	?	–	–	–	–
Cc1ccc(Cl)cc1NC(=O)CN1C(=O)c2cccc3cccc1c23	–	?	–	–	–	–
Cc1ccc(Nc2nc3nonc3nc2Nc2cccc(C(F)(F)F)c2)cc1Cl	11µM	7.6µM	?	–	?	–
Nc1ccc2nc(-c3ccc(O)cc3)sc2c1	–	?	1.3µM	2.5µM	–	–
CCCN(CCC)CCCNC(=O)c1cnn(-c2ccc(F)cc2)c1-n1cccc1	–	–	–	–	–	–
Cc1ccc(NC(=O)N2CCc3ccccc32)cc1	·	·	5.01µM	5.62µM	·	·
Cc1ccc(NC(=O)/C=C/c2ccc(C)o2)c(C)c1	·	·	–	–	–	–
CCCOc1ccc(C(=O)Nc2ccc(NC(=O)c3ccccc3)c(C)c2)cc1	–	?	–	–	13µM	–
Oc1ccc(NCc2ccc(OCc3ccccc3Cl)cc2)cc1	?	?	?	?	16µM	–
Cc1cc(Cl)ccc1NC(=O)CN1C(=O)C(=O)c2ccccc21	?	?	–	–	10µM	–
CCN(C(=O)C1CCN(S(=O)(=O)c2ccc3c(c2)CCCN3C(C)=O)CC1)c1cccc(C)c1	–	?	–	–	–	–
CS(=O)(=O)c1ccc(C(=O)Nc2ccc(Cl)c(-c3ccccn3)c2)c(Cl)c1	·	·	·	·	·	–
CC(=O)c1ccc(NC(=O)CSc2nnc(NC(=O)NC3CCCCC3)s2)cc1	–	–	7.9µM	6.3µM	–	–
Oc1ccc(NCc2ccccc2OCc2ccccc2Cl)cc1	20µM	7µM	–	–	–	–
CS(=O)(=O)Nc1ccc(-c2nc3ccccc3s2)cc1	–	–	1.6µM	4µM	–	–
CCCCN(CC)CCNC(=O)C1CCN(c2nnc(C)c3c(C)n(-c4ccc(C)cc4)nc23)CC1	?	?	–	–	14.7µM	?
O=C(Nc1cccc(Cl)c1)c1c(NC(=O)C(F)(F)F)sc2c1CCCC2	?	12.6µM	?	?	–	?
COc1c(C)c2c(c(O)c1CC=C(C)CCC(=O)O)C(=O)OC2	·	·	·	·	·	–
COc1ccc(OC)c(NC(=O)CSC2=Nc3ccccc3C3=NC(CCC(=O)NCc4ccccc4)C(=O)N23)c1 (stereo not given)	?	12µM	–	–	–	–

Assay outcomes from PubChem.
